The campaign covered roughly 360,000 compounds. About 660 (0.18%) were called active. Entries that show only a call come without a potency. Not shown: some 2% with an inconclusive outcome. Calls follow the shape of the dose curve; as a rule, active = well fitted inhibition curve with a large enough effect; inconclusive = small, poorly fitted or top-dose-only effect; inactive = no such curve, though single readings can be large or run the other way. The full list was thinned out, with actives kept by preference.
Potency is read from the fitted curve at half-maximal effect.

For this assay, the target named is Rap guanine nucleotide exchange factor 4 (Homo sapiens) (UniProt Q8WZA2). The assay is described as follows: qHTS for Antagonist of cAMP-regulated guanine nucleotide exchange factor 2 (EPAC2): primary screen. Also: nearly all actives have a fitted effect of over 45% in size. Particulars: EPAC2 GEF exchange of Rap1B-BODIPY-GDP, fluorescence; series mostly up to 114 µM. (In general: Quantitative high-throughput screening tests each substance at several concentrations.)
Sequence of Rap guanine nucleotide exchange factor 4 (Homo sapiens) (Q8WZA2 whole entry, looked up): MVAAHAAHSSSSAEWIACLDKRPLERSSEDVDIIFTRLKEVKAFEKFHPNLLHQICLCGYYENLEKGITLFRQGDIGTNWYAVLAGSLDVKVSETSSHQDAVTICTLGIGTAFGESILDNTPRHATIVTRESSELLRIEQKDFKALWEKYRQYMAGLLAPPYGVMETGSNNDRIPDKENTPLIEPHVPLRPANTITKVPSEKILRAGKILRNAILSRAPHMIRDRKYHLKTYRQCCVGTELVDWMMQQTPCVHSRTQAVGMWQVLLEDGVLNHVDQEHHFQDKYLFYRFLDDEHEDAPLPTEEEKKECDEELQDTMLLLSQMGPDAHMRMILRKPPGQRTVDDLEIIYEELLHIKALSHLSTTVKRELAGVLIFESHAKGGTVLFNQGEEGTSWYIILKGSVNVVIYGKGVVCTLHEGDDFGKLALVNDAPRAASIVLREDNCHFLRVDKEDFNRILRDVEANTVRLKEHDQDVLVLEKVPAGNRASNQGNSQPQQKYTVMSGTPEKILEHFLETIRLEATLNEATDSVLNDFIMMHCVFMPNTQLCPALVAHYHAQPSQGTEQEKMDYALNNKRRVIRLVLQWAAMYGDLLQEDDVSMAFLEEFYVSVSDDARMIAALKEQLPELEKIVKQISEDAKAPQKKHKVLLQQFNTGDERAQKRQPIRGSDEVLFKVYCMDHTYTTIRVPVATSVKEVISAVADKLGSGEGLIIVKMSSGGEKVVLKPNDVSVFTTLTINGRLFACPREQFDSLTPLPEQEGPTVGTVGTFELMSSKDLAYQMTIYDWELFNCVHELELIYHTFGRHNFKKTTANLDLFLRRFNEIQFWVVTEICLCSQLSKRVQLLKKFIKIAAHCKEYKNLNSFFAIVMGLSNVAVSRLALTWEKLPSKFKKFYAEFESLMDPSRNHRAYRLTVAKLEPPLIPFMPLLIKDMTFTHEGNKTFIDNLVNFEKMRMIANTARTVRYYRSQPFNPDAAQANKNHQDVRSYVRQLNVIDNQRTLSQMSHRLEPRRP
As for `COc1ccc(CN2C(=O)C(CC(=O)NCCCCc3ccccc3)CC(C(=O)N3CCOCC3)=C2C)cc1` (centres undefined), the Potency entry is “inactive”.
As to `CCOC(=O)C1C(C)C(C(C)(C)C)N(S(=O)(=O)c2ccc(C)cc2)C1c1ccccc1` (centres undefined), the Potency entry is “inactive”.
With `CCc1c(-c2ccc(F)cc2)ncn1Cc1cccc(-c2ccccc2)c1`, the Potency result was “inactive”.
As for `CCCCn1nc(C(=O)OCC(=O)Nc2sccc2C(N)=O)c2ccccc2c1=O`, the Potency entry was “inactive”.
With `C=CCSC(CC)(CC)C(N)=O`, the Potency entry was “inactive”.
Under `COCOCCn1cc(CN2CCS(=O)(=O)N(Cc3ccc(-c4cccc(N(C)C)c4)cc3)C(CC(C)C)C2=O)nn1` (centres undefined) stands “inactive”; under `CCOc1ccc(S(=O)(=O)N2CCC(C(=O)NCc3ccccn3)CC2)cc1Cl`, “inactive”; under `NC(Cc1ccccc1)c1csc(Nc2cc(Oc3ccccc3)ncn2)n1` (centres undefined), “inactive”.
For `Cc1ccc2cccc([N+](=O)[O-])c2n1`, the Potency result was “inactive”.
`CCCN1CC=C2C(C#N)=C(N)C(C#N)(C#N)C(c3cc(OC)ccc3OC)C2C1` (centres undefined): the Potency is 39.8 µM (active).
As for `O=[N+]([O-])c1ccccc1Nc1ccc(O)cc1`, the Potency result was “inactive”.
Consider `CC(=O)NCCC(=O)Nc1nc(C)c(Cc2ccc3c(c2)OCO3)s1`, for which the Potency entry is “inactive”.
As for `COc1ccc(NC(=O)C2(C)Cc3c(-c4ccc(C(N)=O)cc4)ccnc3O2)cc1` (centres undefined), the Potency result is “inactive”.
As for `Cc1cc(NC(=O)CN2CCC(O)(c3cccc(F)c3)CC2)no1`, the Potency result was “inactive”.
Under `CCCNC(=O)C1(C)CCN1C(=O)C1(c2ccccc2)CC1` (centres undefined) stands “inactive”.
With `O=C1N[C@H](Cc2ccccc2)C(=O)N[C@H]1Cc1cn(S(=O)(=O)c2ccccc2)c2ccccc12`, the Potency entry was “inactive”.
Next, `Cn1nnnc1SCC(=O)NNC(=O)c1ccc(Br)cc1`: “inactive”; `CCNC(=S)N1CCC(c2nc3cc(C)c(C)cc3[nH]2)CC1`: “inactive”; `C/C(=N\NC(=O)c1cccnc1)c1ccc(-n2ccnc2)cc1`: “inactive”.
Consider `COC(=O)[C@@]12C[C@@H](CC(=O)N3CCC(c4ccccc4)CC3)C(=O)N(Cc3ccccc3)C1=CCC(C)(C)C2`, for which the Potency entry is “inactive”.
For `O=C1OCCN1C(=O)[C@H]1[C@H](c2ccc(Cl)cc2)C(c2cccc(Cl)c2)=NN1c1ccc(Br)cc1`, the Potency result is “inactive”.
For the molecule `O=C(O)c1ccc(/C=C2\SC(=S)N(NC(=O)c3ccc(Br)cc3)C2=O)cc1`, the Potency entry was “inactive”.
Under `CC1CCCC(NC(=O)CN2CCN(Cc3ccc(Cl)cc3)C2=O)C1C` (centres undefined) stands “inactive”; under `COc1ccc(C(CCN(Cc2ccc(OC)c(OC)c2)C(=O)CCl)c2ccccc2)cc1` (centres undefined), “inactive”; under `O=c1[nH]c(SCc2cccc(F)c2)nc2ccccc12`, “inactive”.
As to `c1ccc(-c2ccnc3nc(-n4cccc4)nn23)cc1`, the Potency entry was “inactive”.
With `Brc1ccc2c(c1)[C@H]1OCC[C@H]1[C@@H](c1cccs1)N2`, the Potency result is “inactive”.
For `C#CCOCCOCCOCCNc1nc(N2CCN(C(=O)C([C@@H](C)CC)n3cc(C(N)COC(=O)C(F)(F)F)nn3)CC2)nc(N2CCN(C(=O)[C@H](CCCCN)n3cc(C(N)CC(C)C)nn3)CC2)n1` (some centres undefined), the Potency entry is “inactive”.
On to `CCOC(=O)c1c(-c2ccccc2)oc2cc(Br)c(O)c(C=O)c12`, for which the Potency result is “inactive”.
Next, `Cc1ccc(C(=O)N[C@H](C(=O)N2CCN(c3ncccn3)CC2)C(C)C)cc1`: “inactive”.
Take `CN(Cc1ccccc1)C(=O)COc1ccccc1`: the Potency entry was “inactive”.
Under `COC(=O)Cc1ccc(N(Cc2ccccc2F)S(=O)(=O)c2ccc(Br)cc2)cc1` stands “inactive”; under `S=C(Nc1ccc2c(c1)OCO2)N1CCCC1`, “inactive”; under `C#CCOCCOCCOCCNc1nc(N2CCN(C(=O)[C@H](CO)n3cc([C@@H](N)C(C)C)nn3)CC2)nc(N2CCN(C(=O)[C@H](CCC(=O)O)n3cc([C@@H](N)[C@H](C)CC)nn3)CC2)n1`, “inactive”.
Consider `CCOc1ccccc1Oc1cn[nH]c1-c1ccc(OC)cc1O`, for which the Potency result was “inactive”.
For `COC(=O)[C@]12CCCCC=C1N(Cc1ccccc1)C(=O)[C@H](CC(=O)NCc1ccc(C)o1)C2`, the Potency result is “inactive”.
With `Cc1ncc(CO)c(/C=N/NC(=O)c2cccc(S(=O)(=O)N3CCCC3)c2)c1O`, the Potency result is “inactive”.
On to `CCN1CCCC1CNC(=O)c1ccc2c(c1)NC(=O)/C(=C\c1ccccc1F)S2` (centres undefined), for which the Potency entry is “inactive”.
In the case of `COc1cc(C(=O)NC2CCN(C)CC2)ccc1Nc1ncc2c(n1)N(C1CCC(O)CC1)CCC(=O)N2C` (centres undefined), the Potency result is “inactive”.
For `COc1ccc(C2CC(=O)n3c(nc4ccccc43)S2)cc1OC` (centres undefined), the Potency was 17.8 µM (active).
Turning to `O=C(Nc1ccc2c(c1)OCCO2)C1c2ccccc2OCC(=O)N1Cc1ccccn1` (centres undefined), the Potency entry is “inactive”.
Next, `CCN1CC=C2C(C#N)=C(N)C(C#N)(C#N)[C@H](c3ccoc3)[C@H]2C1`: “inactive”; `CCC(=O)N1CCc2cc(S(=O)(=O)NC(C(=O)N3CCc4ccccc4C3)C(C)C)ccc21` (centres undefined): “inactive”.
Under `COC(=O)C[C@@H]1C=C[C@@H](NS(=O)(=O)c2cccc(OC)c2)[C@@H](CO)O1` stands “inactive”; under `COc1ccc(C2CC(c3cccs3)=Nc3ccccc3S2)cc1OC` (centres undefined), “inactive”; under `C[C@H](CO)N1C[C@H](C)[C@@H](CN(C)C(=O)c2cnccn2)Oc2ncc(Br)cc2C1=O`, “inactive”.
Turning to `N#CC(C(N)=O)=C1CCC2(CC1)OCCCCO2`, the Potency result was “inactive”.
Under `CCc1ccc(Oc2nc([N+](=O)[O-])nn2C)cc1` stands “inactive”; under `CC1(C(=O)NCc2ccccc2)CSCC(=O)N1CCCn1ccnc1` (centres undefined), “inactive”; under `C[N+](C)(C)CCNC(=O)c1cc[n+](Cc2ccccc2)c(/C=N/O)c1`, “inactive”.
For `O=C1/C(=C/c2ccc(F)cc2)SC(=S)N1NS(=O)(=O)c1ccccc1`, the Potency was 70.8 µM (active).
On to `O=C(CSc1n[nH]c(-c2cccs2)n1)N1CCCCC1`, for which the Potency entry was “inactive”.
In the case of `CCC1Nc2ncnc(N3CCN(c4ccccc4)CC3)c2N(Cc2ccc(Cl)cc2)C1=O` (centres undefined), the Potency result was “inactive”.
In the case of `CC(C)OC(=O)Cn1nc(C(F)(F)F)c2c1CCCC2`, the Potency result was “inactive”.
On to `Cc1cc(C(=O)CC#N)c(C)n1-c1c(C)n(C)n(-c2ccccc2)c1=O`, for which the Potency result is “inactive”.
Regarding `COC(=O)c1ccccc1OCC(=O)N1CCN(c2ccc(Cl)cc2)CC1`, the Potency result was “inactive”.
Under `C#CCOCCOCCOCCNc1nc(N2CCN(C(=O)CCCCCCCCCCNC(=O)[C@H]([C@@H](C)CC)n3cc(CCCCN=C(N)N)nn3)CC2)nc(N2CCN(C(=O)CCCCCCCCCCNC(=O)[C@H](CO)n3cc(CCCSC)nn3)CC2)n1` stands 50.1 µM (active); under `CSc1ncccc1C(=O)OCc1ccc(Br)cc1`, “inactive”; under `CCCCOCCCNC(=O)C[C@@H]1C[C@@]2(C(=O)OCC)CCCC=C2N(CCC2=CCCCC2)C1=O`, “inactive”.
Next, `Cc1cc(C)cc(NC(=O)NC2CCN(CC(=O)Nc3cccc(Cl)c3C)CC2)c1`: “inactive”; `COc1ccccc1NC(=O)CCSc1nnc(-c2ccc(O)cc2)o1`: “inactive”; `COc1ccc(C(O)C(O)(C(=O)OC(C)C)c2ccc(C)cc2)cc1` (centres undefined): “inactive”.
As to `Cc1[nH]c2ccccc2c1C(=O)c1cc([C@H](NC(=O)OC(C)(C)C)C(C)C)sc1N`, the Potency entry was “inactive”.
Take `COc1ccc(N(CC(=O)NC2CCCCC2)S(=O)(=O)c2c(C)[nH]c(=O)[nH]c2=O)cc1`: the Potency entry is “inactive”.
Next, `O=C1Nc2ccccc2-n2nnnc2C1N1CCN(c2cccc(C(F)(F)F)n2)CC1` (centres undefined): “inactive”; `Cc1cc(C)nc(SC2CCCCC2NS(=O)(=O)c2ccc(Cl)cc2)n1` (centres undefined): “inactive”; `COCOCCn1cc(CN2CCS(=O)(=O)N(Cc3ccc(-c4ccccc4)cc3)C(CC(C)C)C2=O)nn1` (centres undefined): 10 µM (active).
In the case of `CN[C@H]1C[C@H]2c3cc(Oc4ccccc4C)ccc3CCN2C(=O)[C@H]1[C@H](C)O`, the Potency result was “inactive”.
Next, `COc1ccc(OCCCC(=O)Nc2cccc(S(=O)(=O)N3CCCCCC3)c2)cc1`: “inactive”.

The values above are taken from PubChem BioAssay AID720708 (National Center for Advancing Translational Sciences (NCATS), 2013).
